The campaign covered roughly 5,500 compounds. About 2,000 (36%) were called active. Inconclusive results (about 18%) are left out. Rule as the data show it: active = normalized growth mostly below about 0.91 (no sharp cut-off); inconclusive = no clear call, values can overlap the other calls; inactive = mostly above about 0.92. The list shows a part of the results.
Assay: chemical genetic growth profiling, strain panel (AID 1159580);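 also: tested at 20 µM; growth read once vehicle control cultures reached saturation at 30 °C; 1 = growth at the plate median or of vehicle wells; lower values mean less growth of the strain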
Settings: growth OD

Measured: normalized growth

CC(=O)[C@H]1CCC2C3C[C@H](C)C4=CC(=O)CC[C@]4(C)C3[C@@H](O)C[C@@]21C (some centres undefined)
inactive: S. cerevisiae deletion strains, locus YJR075W, strain HOC1, stronger effect = lower value 0.993 | S. cerevisiae deletion strains, locus YKL009W, strain mrt4, stronger effect = lower value 0.991 | S. cerevisiae deletion strains, locus YKL068W, stronger effect = lower value 0.977 | S. cerevisiae deletion strains, locus YKL085W, strain MDH1 (second series), stronger effect = lower value 0.96 | S. cerevisiae deletion strains, locus YKL085W, strain MDH1, stronger effect = lower value 0.96 | S. cerevisiae deletion strains, locus YKL160W, strain elf1, stronger effect = lower value 0.956 | S. cerevisiae deletion strains, locus YKL190W, strain CNB1, stronger effect = lower value 0.989 | S. cerevisiae deletion strains, locus YKR001C, strain vps1, stronger effect = lower value 0.998 | S. cerevisiae deletion strains, locus YKR026C, strain gcn3, stronger effect = lower value 0.986 | S. cerevisiae deletion strains, locus YKR091W, strain srl3, stronger effect = lower value 0.977 | S. cerevisiae deletion strains, locus YLL001W, strain dnm1, stronger effect = lower value 0.947 | S. cerevisiae deletion strains, locus YLL026W, stronger effect = lower value 0.99 | S. cerevisiae deletion strains, locus YLL041C, strain sdh2, stronger effect = lower value 0.983 | S. cerevisiae deletion strains, locus YLR027C, strain aat2, stronger effect = lower value 0.996 | S. cerevisiae deletion strains, locus YLR039C, strain RIC1, stronger effect = lower value 0.785 | S. cerevisiae deletion strains, locus YLR058C, strain SHM2, stronger effect = lower value 0.98 | S. cerevisiae deletion strains, locus YLR102C, strain apc9, stronger effect = lower value 0.975 | S. cerevisiae deletion strains, locus YLR113W, strain HOG1, stronger effect = lower value 0.993 | S. cerevisiae deletion strains, locus YLR221C, strain rsa3, stronger effect = lower value 0.945 | S. cerevisiae deletion strains, locus YLR258W, strain gsy2, stronger effect = lower value 0.986 | S. cerevisiae deletion strains, locus YLR262C, strain YPT6 (second series), stronger effect = lower value 0.95 | S. cerevisiae deletion strains, locus YLR262C, strain YPT6, stronger effect = lower value 0.901 | S. cerevisiae deletion strains, locus YLR268W, strain sec22, stronger effect = lower value 0.995 | S. cerevisiae deletion strains, locus YLR320W, strain mms22, stronger effect = lower value 0.961 | S. cerevisiae deletion strains, locus YLR330W, strain CHS5, stronger effect = lower value 0.988 | S. cerevisiae deletion strains, locus YLR342W, strain FKS1 (second series), stronger effect = lower value 0.99 | S. cerevisiae deletion strains, locus YLR342W, strain FKS1, stronger effect = lower value 0.972 | S. cerevisiae deletion strains, locus YLR357W, strain rsc2, stronger effect = lower value 0.948 | S. cerevisiae deletion strains, locus YLR370C, strain arc18, stronger effect = lower value 0.959 | S. cerevisiae deletion strains, locus YLR371W, strain rom2, stronger effect = lower value 0.978 | S. cerevisiae deletion strains, locus YLR384C, strain iki3, stronger effect = lower value 0.987 | S. cerevisiae deletion strains, locus YLR418C, strain cdc73, stronger effect = lower value 0.97 | S. cerevisiae deletion strains, locus YML016C, strain PPZ1, stronger effect = lower value 0.994 | S. cerevisiae deletion strains, locus YML032C, strain rad52, stronger effect = lower value 1.01 | S. cerevisiae deletion strains, locus YML120C, strain ndi1, stronger effect = lower value 0.95 | S. cerevisiae deletion strains, locus YML124C, strain tub3, stronger effect = lower value 0.98 | S. cerevisiae deletion strains, locus YMR058W, strain fet3, stronger effect = lower value 0.989 | S. cerevisiae deletion strains, locus YMR078C, strain ctf18, stronger effect = lower value 0.96 | S. cerevisiae deletion strains, locus YMR125W, strain sto1, stronger effect = lower value 0.954 | S. cerevisiae deletion strains, locus YMR129W, stronger effect = lower value 0.983 | S. cerevisiae deletion strains, locus YMR205C, strain PFK2, stronger effect = lower value 0.938 | S. cerevisiae deletion strains, locus YMR223W, strain ubp8, stronger effect = lower value 0.953 | S. cerevisiae deletion strains, locus YMR231W, strain pep5, stronger effect = lower value 0.989 | S. cerevisiae deletion strains, locus YMR307W, strain GAS1, stronger effect = lower value 1.04 | S. cerevisiae deletion strains, locus YNL067W, strain RPL9B, stronger effect = lower value 0.99 | S. cerevisiae deletion strains, locus YNL071W, strain lat1, stronger effect = lower value 0.973 | S. cerevisiae deletion strains, locus YNL153C, strain GIM3, stronger effect = lower value 0.997 | S. cerevisiae deletion strains, locus YNL183C, strain NPR1, stronger effect = lower value 0.931 | S. cerevisiae deletion strains, locus YNL209W, strain ssb2, stronger effect = lower value 0.994 | S. cerevisiae deletion strains, locus YNL233W, strain BNI4, stronger effect = lower value 1 | S. cerevisiae deletion strains, locus YNL248C, strain rpa49, stronger effect = lower value 0.985 | S. cerevisiae deletion strains, locus YNL250W, strain rad50, stronger effect = lower value 0.961 | S. cerevisiae deletion strains, locus YNL271C, strain bni1, stronger effect = lower value 0.972 | S. cerevisiae deletion strains, locus YNL298W, strain CLA4, stronger effect = lower value 0.986 | S. cerevisiae deletion strains, locus YNL307C, strain MCK1, stronger effect = lower value 0.976 | S. cerevisiae deletion strains, locus YNL322C, strain KRE1 (second series), stronger effect = lower value 0.982 | S. cerevisiae deletion strains, locus YNR049C, strain mso1, stronger effect = lower value 0.985 | S. cerevisiae deletion strains, locus YNR052C, strain pop2, stronger effect = lower value 0.986 | S. cerevisiae deletion strains, locus YOL006C, strain TOP1, stronger effect = lower value 0.931 | S. cerevisiae deletion strains, locus YOL012C, strain htz1 1.85 | S. cerevisiae deletion strains, locus YOL147C, strain pex11, stronger effect = lower value 0.986 | S. cerevisiae deletion strains, locus YOR001W, strain rrp6, stronger effect = lower value 1.03 | S. cerevisiae deletion strains, locus YOR061W, strain CKA2, stronger effect = lower value 0.982 | S. cerevisiae deletion strains, locus YOR069W, strain VPS5, stronger effect = lower value 0.991 | S. cerevisiae deletion strains, locus YOR070C, strain gyp1, stronger effect = lower value 0.986 | S. cerevisiae deletion strains, locus YOR080W, strain dia2, stronger effect = lower value 0.984 | S. cerevisiae deletion strains, locus YOR083W, strain WHI5, stronger effect = lower value 0.972 | S. cerevisiae deletion strains, locus YOR106W, strain vam3, stronger effect = lower value 0.955 | S. cerevisiae deletion strains, locus YOR136W, strain idh2, stronger effect = lower value 1 | S. cerevisiae deletion strains, locus YOR144C, strain elg1, stronger effect = lower value 0.992 | S. cerevisiae deletion strains, locus YOR184W, strain ser1, stronger effect = lower value 0.962 | S. cerevisiae deletion strains, locus YOR231W, strain MKK1, stronger effect = lower value 0.977 | S. cerevisiae deletion strains, locus YOR265W, strain rbl2, stronger effect = lower value 0.988 | S. cerevisiae deletion strains, locus YOR270C, strain vph1, stronger effect = lower value 0.933 | S. cerevisiae deletion strains, locus YOR290C, strain snf2, stronger effect = lower value 0.895 | S. cerevisiae deletion strains, locus YOR316C, strain cot1, stronger effect = lower value 0.979 | S. cerevisiae deletion strains, locus YPL051W, strain arl3, stronger effect = lower value 0.983 | S. cerevisiae deletion strains, locus YPL055C, strain LGE1, stronger effect = lower value 0.991 | S. cerevisiae deletion strains, locus YPL078C, strain atp4, stronger effect = lower value 0.96 | S. cerevisiae deletion strains, locus YPL106C, strain sse1, stronger effect = lower value 0.968 | S. cerevisiae deletion strains, locus YPL240C, strain hsp82, stronger effect = lower value 0.989 | S. cerevisiae deletion strains, locus YPL241C, strain CIN2, stronger effect = lower value 0.995 | S. cerevisiae deletion strains, locus YPL256C, strain CLN2, stronger effect = lower value 0.983 | S. cerevisiae deletion strains, locus YPR119W, strain clb2, stronger effect = lower value 0.978 | S. cerevisiae deletion strains, locus YPR141C, strain kar3, stronger effect = lower value 0.961 | S. cerevisiae deletion strains, locus YPR163C, strain tif3, stronger effect = lower value 0.987 | S. cerevisiae deletion strains, locus YPR167C, strain met16, stronger effect = lower value 0.984 | S. cerevisiae deletion strains, strain wtn01, stronger effect = lower value 0.983 | S. cerevisiae strains, strain wild type, stronger effect = lower value 0.994

Source: PubChem BioAssay AID1159580 (chemical genetic matrix, 2015)
